Bioassay records: PubChem BioAssay, National Center for Advancing Translational Sciences (NCATS)
Most compounds without a hit are left out; they make up all but 19% or so of the library.
TGFb SMAD3 inh = inhibitors of TGF-b signaling; HepG2 CAGA-GFP TGF-b/SMAD3 reporter, GFP fluorescence, 18 h; TGF-beta stimulated, 500 pg/mL final; 410,000 compounds, 1.2% hits; Potency, µM (top dose mostly 46.1 µM), for inactives: at the highest dose activity, negative = inhibition, actives largely listed as inhibitors; note: potency is the fitted concentration of half-maximal effect; % is set by controls: 0 for no effect and ±100 for the full control effect; nearly all actives have a fitted effect of over 65% in size
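Cell-based qHTS in HEPG2 carrying a CAGA-GFP Smad reporter; compounds added before 500 pg/mL final TGF-beta, 18 h incubation at 37 degrees C, GFP fluorescence quantified per cell by imaging cytometry.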
TDP1 block = inhibitors of human tyrosyl-DNA phosphodiesterase TDP1. Q9NUW8. recombinant TDP1, AlphaScreen DNA substrate cleavage. Potency, µM (doses to about 130 µM), inactives show top-dose activity change, negative = inhibition, actives largely listed as inhibitors. 350,000 compounds, 0.28% hits. AID 485290; note: potency is the fitted concentration of half-maximal effect; % is set by controls: 0 for no effect and ±100 for the full control effect; nearly all actives have a fitted effect of over 40% in size
Target sequence (Q9NUW8 whole entry, looked up): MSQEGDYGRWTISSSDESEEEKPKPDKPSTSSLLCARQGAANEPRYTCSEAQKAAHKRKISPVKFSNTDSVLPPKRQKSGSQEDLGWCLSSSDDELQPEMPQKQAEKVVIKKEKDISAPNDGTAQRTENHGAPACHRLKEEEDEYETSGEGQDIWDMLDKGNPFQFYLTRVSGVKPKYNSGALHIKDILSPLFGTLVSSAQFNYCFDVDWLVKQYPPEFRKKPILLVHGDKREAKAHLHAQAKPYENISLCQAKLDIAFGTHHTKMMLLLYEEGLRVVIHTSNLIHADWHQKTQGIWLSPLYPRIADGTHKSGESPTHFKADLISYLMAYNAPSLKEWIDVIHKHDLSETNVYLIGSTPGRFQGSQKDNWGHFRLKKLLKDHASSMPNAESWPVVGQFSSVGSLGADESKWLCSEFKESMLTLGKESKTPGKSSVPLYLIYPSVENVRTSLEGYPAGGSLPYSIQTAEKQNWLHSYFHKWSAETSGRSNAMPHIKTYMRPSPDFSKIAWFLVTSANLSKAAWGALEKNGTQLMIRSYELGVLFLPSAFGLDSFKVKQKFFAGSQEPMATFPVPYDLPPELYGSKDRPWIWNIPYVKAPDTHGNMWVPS
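Compounds were preincubated with Tdp1 (1 nM final) for 15 min at room temperature before substrate (15 nM final) started a 5 min reaction; beads (10 ug/ml final) were then added for 10 min before AlphaScreen detection.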
TDP1 cell CPT = DT40-hTDP1 cell growth loss with CPT. chicken DT40 Tdp1-/-;hTDP1 cells + 20 nM CPT, ATP luminescence, 48 h. Potency, µM (doses to about 46.2 µM), for the others: at the top dose activity change, negative = growth inhibition, hits mostly inhibitors. 420,000 compounds, 12% hits; note: potency is the fitted concentration of half-maximal effect; % is set by controls: 0 for no effect and ±100 for the full control effect; nearly all actives have a fitted effect of over 55% in size
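Chicken DT40 Tdp1-/- cells stably complemented with human TDP1 were seeded at 400 cells/well in medium containing 20 nM camptothecin, exposed to pin-transferred compounds, and grown at 37 °C for at least 48 hr. Viability was read as ATP luminescence.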
TDP1 cell noCPT = qHTS for Inhibitors of human tyrosyl-DNA phosphodiesterase 1 (TDP1): qHTS in cells in absence of CPT | DT40 Tdp1-/- hTDP1 cells, no CPT, ATP luminescence, 48 h | Potency, µM (titrated, usually from 46.2 µM), inactives show at the top dose activity change, negative = growth inhibition, usual class: inhibitors | 420,000 compounds, 15% hits | AID 686978, 2013; note: potency is the fitted concentration of half-maximal effect; % is set by controls: 0 for no effect and ±100 for the full control effect; nearly all actives have a fitted effect of over 55% in size
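No-CPT arm: Tdp1-/-;hTDP1 DT40 cells (400/well) plus compounds, incubated ≥48 hr at 37 °C. Readout CellTiter-Glo luminescence.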
HepG2 tox = HepG2 cytotoxicity, counter-screen for TGF-b inhibitors; HepG2 CAGA-GFP viability, ATP luminescence, 18 h; Potency, µM (titrated, usually from 46.1 µM), without a hit: at the top dose activity change, negative = cytotoxicity, usual class: cytotoxic; 410,000 compounds, 0.76% hits; AID 588856; note: potency is the fitted concentration of half-maximal effect
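HepG2 CAGA-GFP cells (1000/well, DMEM with 1% FBS) received compound, then TGF-beta at 500 pg/mL final, and were incubated 18 hours at 37 degrees C. Viability was read by CellTiter-Glo luminescence. Media-only wells were set as complete cell-killing and DMSO as no toxicity.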
IL-1B inflam inh = blocks inflammasome-driven IL-1 beta release | activity change, % at 57.5 µM | 360,000 compounds, 4.7% hits | THP-1 LPS/ATP IL-1B secretion, AlphaLISA, 16 h; hits give low values; in the data active = activity change below about -50%; inconclusive = mostly about -30% to -49%; note: % is set by controls: 0 for no effect and ±100 for the full control effect
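THP-1 cells pretreated 1 hr with compounds (up to 57.5 uM final), then stimulated with LPS (250 ng/mL final) plus ATP (1.25 mM final); secreted IL-1B measured by AlphaLISA after 16 hr, decreased signal indicating inhibition.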
* hit, by the source's call; i = inactive; ? = inconclusive; . = no result given; [ ] = another dose, or the depositor's remark. Unless noted, calls come from the whole dose curve; as a rule, active = well fitted curve in the direction sought with a large enough effect; inconclusive = small, poorly fitted or top-dose-only effect, or another doubt; inactive = no such curve, though single readings can be large; an effect the other way counts as inactive or inconclusive.

SMILES	TGFb SMAD3 inh	TDP1 block	TDP1 cell CPT	TDP1 cell noCPT	HepG2 tox	IL-1B inflam inh
C/C=C(\C)C(=O)O[C@H]1C[C@@]2(C)CCC(C(C)C)C2(O)CC[C@@]1(C)O (stereo partly drawn)	.	5.0%	-8.4%[9.04 µM]	-12.4%[9.04 µM]	.	.
Clc1ccc2nc(-c3ccccc3)c(Cc3ccccc3)n2c1	-3.3%	.	?	18.4µM*	-23.1%	61.0
COC(=O)Sc1nc(N2CCOCC2)c2c(c1C#N)CC(C)(C)OC2	-22.3%	3.9%	25.9µM*	?	-0.5%	-20.0
CCN(CC)C(=O)CSc1nc2c(sc(=S)n2CC)c(=O)n1-c1ccccc1	?	1.0%	-18.2%	-29.8%	3.4%	-10.7
CCOc1ccc(CCNC(=O)c2cc3c(C)nccc3[nH]c2=O)cc1OCC	-12.7%	5.4%	11.6µM*	13µM*	-2.3%	13.3
Cc1ccccc1S(=O)(=O)NC1OC(=O)C(Cl)=C1Cl (stereo not drawn)	?	-9.8%	20.6µM*	?	14.4%	-106.9*
O=c1[nH]c(Nc2nc3ccccc3o2)nc2c1CCCC2	?	9.2%	2.91µM*	4.11µM*	-30.8%	-100.8*
O=C(c1ccco1)N1CCN(C(=O)c2cc(-c3ccccc3)nc3ccccc23)CC1	-14.9%	4.0%	?	?	-26.3%	0.0
CCOC(=O)N1CCc2c(sc3c2c(=O)n(Cc2ccccc2)c(=O)n3CC(=O)Nc2ccccc2F)C1	-27.3%	3.8%	2.1%	-4.0%	-16.4%	.
Cc1cccc(-c2nc(=S)c3c(n2Cc2ccco2)CCCC3)c1	-6.7%	4.7%	20.6µM*	?	-1.6%	5.8
CC(=O)Oc1ccc(/C=N\NC(=O)c2cc3c(ccc4ccccc43)o2)cc1	0.0%	.	?	?	9.7%	?
Cc1ccc(S(=O)(=O)NCC(c2ccco2)N2CCc3ccccc32)cc1 (stereo not drawn)	?	-4.7%	?	?	-7.1%	?
COc1ccc(CC(N)c2csc(NC(=O)c3ccc(F)cc3)n2)cc1 (stereo not drawn)	?	.	?	23.1µM*	-28.9%	-54.1*
CCCC(=O)Nc1c(I)cc(I)c(CC(CC)C(=O)O)c1I (stereo not drawn)	.	.	7.6%	-0.4%	.	.
COc1cc(NC(=O)C2CC(=O)N(Cc3ccco3)C2)c(OC)cc1Cl (stereo not drawn)	-1.9%	2.2%	5.7%	-1.2%	-2.7%	12.8
C=CCN1C(=O)/C(=C/N(C)C)S/C1=N\S(=O)(=O)c1cccs1	6.4%	.	-15.5%	-27.2%	3.9%	-14.6
COC(=O)c1ccc(C(=O)OC)c(NC(=O)CN(C)Cc2ccccc2)c1	5.9%	0.6%	-29.8%	16.4µM*	3.5%	7.6
O=c1c(N2CCN(c3cccc(Cl)c3)CC2)csc2ccccc12	-24.9%	5.3%	?	?	-41.1%	.
CC(=O)c1ccc(NC(=O)c2c3c(nc4ccccc24)C(=O)N(C2CCCCC2)C3)cc1	15.1%	1.9%	20.6µM*	20.6µM*	-0.9%	.
O=C(O)c1ccccc1NC(=S)NC(=O)c1sc2ccccc2c1Cl	-9.6%	2.6%	?	16.4µM*	-17.5%	2.5
O=C(O)CSCC(=O)N1N=C2/C(=C/c3ccccc3)CCCC2C1c1ccccc1 (stereo not drawn)	-8.9%	2.7%	-16.6%	-24.7%	-4.7%	2.3
CC1=NN(c2ccccc2)C(=O)/C1=C/C=C/c1ccccc1	?	13.3%	-75.5%	2.59µM*	-54.4%	-129.3*
Cc1cc(Cl)ccc1NC(=O)C1CCN(S(=O)(=O)c2ccc3[nH]c(=O)ccc3c2)CC1	-3.1%	-2.2%	-28.0%	-11.1%	1.3%	.
COn1c(SCc2ccc(C)cc2C)nc2ccccc2c1=O	-18.5%	-3.9%	20.6µM*	18.4µM*	-8.4%	6.7
COc1ccc2nc(NC3=NC(c4ccccc4)CC(=O)N3)nc(C)c2c1 (stereo not drawn)	-27.4%	5.8%	?	13µM*	-37.9%	14.8
SMILES	TGFb SMAD3 inh	TDP1 block	TDP1 cell CPT	TDP1 cell noCPT	HepG2 tox	IL-1B inflam inh
O=C(Nc1cccc(-n2cccn2)c1)C1CCCN(Cc2ccc(C#CCCO)cc2)C1 (stereo not drawn)	-3.3%	4.9%	?	20.6µM*	0.0%	i
Cc1ccc(OCc2cc(C(=O)NCc3cnn(-c4cccc(F)c4)c3)no2)cn1	-1.6%	2.2%	?	?	-7.5%	13.1
O=C(Cc1ccccc1)NC(Nc1cccc2ccccc12)C(Cl)(Cl)Cl (stereo not drawn)	2.5%	-2.0%	?	25.9µM*	-15.8%	30.1
C[C@]12CCC(=O)C=C1CCC1C2C(=O)C[C@]2(C)C1CC[C@]2(O)C(=O)CO (stereo partly drawn)	.	-6.4%	.	.	.	.
O=S(=O)(c1ccccc1)N1CCC2(CCCN(Cc3nccs3)C2)CC1	.	.	2.8%	?	.	.
CCCCc1nnc(SCc2cc(=O)c3cc(C(=O)OCC)ccc3[nH]2)n1C	-5.4%	0.0%	-5.1%	-2.3%	-46.8%	.
COc1cccc(C2C3=C(N=c4s/c(=C\c5ccccc5O)c(=O)n42)c2ccccc2CC3)c1OC (stereo not drawn)	.	1.2%	.	.	.	.
CC(C)(C)NC(=O)CC1C[C@H](C(=O)N2CCCCC2)[C@@]2(CCc3ccccc3)c3[nH]c4ccccc4c3CCN2C1=O (stereo partly drawn)	3.6%	1.0%	-1.8%	-16.9%	-1.4%	-11.9
COc1ccc(N2CCN(C(=O)c3cc4ccccc4o3)CC2)cc1	14.2%	.	-23.4%	-22.2%	1.2%	-16.2
N#CC(C#N)=c1ccc2c(c1)N1C3=C(CCCC3)CC3CCCCC31N=2 (stereo not drawn)	35.9%	6.2%	?	?	-5.9%	-116.7*
O=C(CN1C(=O)C2CCCCN2c2ccc(C(=O)N3CCCC3)cc21)NCc1ccccc1F (stereo not drawn)	-15.5%	3.0%	?	-18.0%	-16.4%	.
COc1ccc(N2CCN(C(=O)CCn3nc(C)c(S(=O)(=O)N4CCCC4)c3C)CC2)cc1	-15.0%	-1.2%	?	?	-13.9%	.
CCn1cc(CN2CCC(n3nccc3NC(=O)c3ccc4c(c3)OCO4)CC2)c(C)n1	8.4%	1.78µM*	-10.1%	-7.5%	-5.2%	-0.6
CCOC(=O)c1c(C)[nH]c(C(=O)CSc2nc(C)cc(C)n2)c1C	-0.7%	1.9%	14.6µM*	20.6µM*	-4.7%	-26.4
